This is an account of results in PubChem BioAssay (NCATS).

Molecules are shown by their SMILES. Results filed as inconclusive are left out. Values without a mark were called inactive. The call rests on the fitted dose curve; in most records, active means well fitted inhibition curve with a large enough effect; inconclusive means small, poorly fitted or top-dose-only effect; inactive means no such curve, though single readings can be large or run the other way.
On the % scale 0 is the no-effect control and ±100 the full control effect.

The target of this assay is Glutaminase kidney isoform, mitochondrial (Homo sapiens) (UniProt O94925). Put plainly: qHTS for Inhibitors of Glutaminase (GLS): LOPAC Validation (AID 624146).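 Further: glutamate product detected by oxidase and peroxidase coupled Amplex red fluorescence gain; nearly all actives have a fitted effect of over 60% in size.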 The settings on record: glutaminase enzyme activity inhibition; series mostly up to 46.1 µM; activity change, negative = inhibition: at the top concentration. From the text: Glutaminase (GLS) catalyzes the hydrolysis of glutamine into glutamate and ammonia. It plays a critical role in glutaminolysis, which is an important energy source for proliferating cells. It was shown that c-Myc, an oncogenic transcription factor known to regulate microRNAs and to stimulate cell proliferation, increases glutamine metabolism by stimulating the expression of GLS via direct suppression of miR23a and miR23b.
Chain of Glutaminase kidney isoform, mitochondrial (Homo sapiens) (O94925 whole entry, looked up, canonical isoform): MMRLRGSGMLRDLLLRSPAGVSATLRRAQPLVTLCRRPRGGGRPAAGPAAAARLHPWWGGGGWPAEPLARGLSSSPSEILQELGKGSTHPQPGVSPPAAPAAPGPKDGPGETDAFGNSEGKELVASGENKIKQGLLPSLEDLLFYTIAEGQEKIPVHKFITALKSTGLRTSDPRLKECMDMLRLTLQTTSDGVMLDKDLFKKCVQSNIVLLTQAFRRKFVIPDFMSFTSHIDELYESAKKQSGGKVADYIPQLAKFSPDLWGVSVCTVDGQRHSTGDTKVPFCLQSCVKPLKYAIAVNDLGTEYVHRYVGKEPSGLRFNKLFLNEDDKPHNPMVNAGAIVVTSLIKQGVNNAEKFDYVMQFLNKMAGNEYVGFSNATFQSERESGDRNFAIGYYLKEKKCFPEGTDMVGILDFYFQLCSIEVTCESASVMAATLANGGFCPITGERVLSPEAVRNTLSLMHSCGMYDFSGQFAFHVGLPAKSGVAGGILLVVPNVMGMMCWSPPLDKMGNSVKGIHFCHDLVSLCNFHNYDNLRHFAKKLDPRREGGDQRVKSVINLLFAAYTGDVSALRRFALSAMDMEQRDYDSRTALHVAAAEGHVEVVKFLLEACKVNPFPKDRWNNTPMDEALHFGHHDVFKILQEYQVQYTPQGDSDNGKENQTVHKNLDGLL
GLS is also thought to play a pathogenic role on HAD using a human HIV-1 infected macrophage system. […] GLS inhibition limits glutamate release and provides neuroprotection against HIV-1 infected macrophages.
The overall goal of this project is to identify small molecule inhibitors of GLS through quantitative high throughput screening (qHTS) of the MLSMR. A validated potent and selective inhibitor can be used as a tool molecule to further study the pharmacology of its target as well as explore its potential therapeutic application in cancer and inflammatory neurological disorders, such as HIV1-associated dementia (HAD) and multiple sclerosis.
NIH Chemical Genomics Center [NCGC]
NIH Molecular Libraries Probe Centers Network [MLPCN]
Assay Submitter (PI): Barbara S. Slusher, Johns Hopkins University
Three 3 uL of hKGA is dispensed into black well 1536-well plates in 45 mM KH2PO4 (pH 8.2), 0.02% Tween-20. Then 23 nL of compounds are added through pin tool transfer. To this, 1 uL of 1mM L-Glutamine and 1 uL of a solution of L-Glutamateoxidase, HRP, Amplex red are added. Plate is centrifuged for 25 sec before an initial fluorescence read is obtained on the ViewLux, after 30 min of RT incubation, the final read is taken on the ViewLux.
(qHTS replaces the single test concentration by a dilution series.)
On to `CN1CCN(CCCN2c3ccccc3Sc3ccc(C(F)(F)F)cc32)CC1`, for which the “activity change, negative = inhibition” value is -15.9%. Regarding `Nc1nc2c(ncn2COCCO)c(=O)[nH]1`, the “activity change, negative = inhibition” value is -6.85%. As to `Clc1cccc(Cl)c1NC1=NCCN1`, the “activity change, negative = inhibition” value was -15.4%.

Take `Nc1nc2ccc(OC(F)(F)F)cc2s1`: the “activity change, negative = inhibition” value was -6.73%.

With `CCCCNc1cc(C(=O)O)cc(S(N)(=O)=O)c1Oc1ccccc1`, the “activity change, negative = inhibition” value was -5.55%.

For `CC(C)(Sc1ccc(CCN(CCCCC2CCCCC2)C(=O)NC2CCCCC2)cc1)C(=O)O`, the “activity change, negative = inhibition” value was 0.0881%. For the compound `Cc1[nH]c(=O)c(C#N)cc1-c1ccncc1`, the “activity change, negative = inhibition” value is -0.23%.

Take `OC(CN1CCC(Cc2ccc(F)cc2)CC1)c1ccc(Cl)cc1` (stereo not given): the “activity change, negative = inhibition” value is 4.73%.

Regarding `CCCC(CCC)C(=O)O`, the “activity change, negative = inhibition” value was 16.1%. The result for `CCn1cc(C(=O)O)c(=O)c2cc(F)c(N3CCNC(C)C3)c(F)c21` (stereo not given) reads -27.6%. For `NC(=O)c1cnccn1`, the “activity change, negative = inhibition” value was -13.5%. As to `c1ccc([C@H]2CN3CCSC3=N2)cc1`, the “activity change, negative = inhibition” value is -2.06%. With `O=C(Nc1nc2ccccc2n1CCN1CCOCC1)c1cccc([N+](=O)[O-])c1`, the “activity change, negative = inhibition” value was -1.41%. The result for `Cc1cc2c(C(C)C)c(O)c(O)c(C=O)c2c(O)c1-c1c(C)cc2c(C(C)C)c(O)c(O)c(C=O)c2c1O` reads 93.8%. Take `O=C1CCC(N2C(=O)c3ccccc3C2=O)C(=O)N1` (stereo not given): the “activity change, negative = inhibition” value is -12.1%. The result for `O=C(O)COCCN1CCN(C(c2ccccc2)c2ccc(Cl)cc2)CC1` (stereo not given) reads -8.13%; that for `Nc1ccc(S(=O)(=O)Nc2ccnn2-c2ccccc2)cc1`, -16.6%; that for `OC(CCN1CCCCC1)(c1ccccc1)C1CC2C=CC1C2` (stereo not given), -8.64%.

Take `CC(C)C[C@H](NC(=O)[C@@H](O)[C@H](N)Cc1ccccc1)C(=O)O`: the “activity change, negative = inhibition” value is -13%. Take `Cc1cn[nH]c1`: the “activity change, negative = inhibition” value was 41.3%. The result for `Cc1ccccc1C(OCCN(C)C)c1ccccc1` (stereo not given) reads 28%; that for `N[C@@H]1CONC1=O`, -20.1%; that for `Cn1cnc([N+](=O)[O-])c1Sc1ncnc2nc[nH]c12`, 0.768%.

On to `O=C1CCc2cc(OCCCCc3nnnn3C3CCCCC3)ccc2N1`, for which the “activity change, negative = inhibition” value is 1.5%. As to `CC(C)(C)NCC(O)c1ccc(O)c(CO)c1` (stereo not given), the “activity change, negative = inhibition” value is 7.44%. Turning to `NCCCC(N)(C(=O)O)C(F)F` (stereo not given), the “activity change, negative = inhibition” value was 5.9%.

As for `CC(C[N+](C)(C)C)OC(N)=O` (stereo not given), the “activity change, negative = inhibition” value is -5.71%. Regarding `NC[C@H](O)c1ccc(O)c(O)c1`, the “activity change, negative = inhibition” value is 202%.

On to `Nc1ncnc2nc(-c3ccc(N4CCOCC4)nc3)cc(-c3cccc(Br)c3)c12`, for which the “activity change, negative = inhibition” value is -19.9%.

On to `CCN(CC)CCCC(C)Nc1ccnc2cc(Cl)ccc12` (stereo not given), for which the “activity change, negative = inhibition” value is -14.2%. In the case of `C[C@]12CCC(=O)C=C1CC[C@@H]1[C@@H]2[C@@H](O)C[C@@]2(C)[C@H]1CC[C@]2(O)C(=O)CO`, the “activity change, negative = inhibition” value is -10.6%.

With `O=c1[nH]cnc2[nH]ncc12`, the “activity change, negative = inhibition” value is -2.86%. `C1COC(NC(C2CC2)C2CC2)=N1`: the “activity change, negative = inhibition” value is -8.96%. As for `NCCc1ccc(O)c(O)c1`, the “activity change, negative = inhibition” value is 129%. Under `CNC[C@H](O)c1cccc(O)c1` stands -0.266%.

For `CC(C)NCC(O)COc1ccc(COCCOC(C)C)cc1` (stereo not given), the “activity change, negative = inhibition” value is -2.68%. `NC(N)=NC(=O)c1nc(Cl)c(N)nc1N`: the “activity change, negative = inhibition” value is -10.4%. The result for `CC(=O)Oc1ccccc1C(=O)O` reads 30.6%; that for `Cc1oncc1C(=O)Nc1ccc(C(F)(F)F)cc1`, -5.87%. For `O=NN(CCCl)C(=O)NCCCl`, the “activity change, negative = inhibition” value is -21.9%.
